Results taken from PubChem BioAssay (NCATS).
Values joined by “and” are separate entries in the source; they are usually repeats but may differ in a detail not shown here. Identical values can stand only once. Values without a mark were called inactive. Inconclusive results are not listed. A call without a number means that no potency is given here. Active and inactive are the calls of the source. Unless noted, calls follow the shape of the dose curve; as a rule, active = well fitted curve in the direction sought with a large enough effect; inconclusive = small, poorly fitted or top-dose-only effect, or another doubt; inactive = no such curve, though single readings can be large; an effect the other way counts as inactive or inconclusive.

Legend:
[1] = qHTS assay for small molecule disruptors of the mitochondrial membrane potential - 1 hr assay (AID 651754; calls by dose curve; also: nearly all actives have a fitted effect of over 35% in size; also: potency is read from the fitted curve at half-maximal effect)
How it was run: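 Loss of mitochondrial potential shifts the cationic dye from red mitochondrial aggregates to green cytoplasmic monomers. Cells (HepG2) are treated with compound for 1 hr before a 30 min dye incubation at 37C.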

[2] = qHTS assay for small molecule disruptors of the mitochondrial membrane potential - 5 hr assay (AID 651755; calls by dose curve; also: nearly all actives have a fitted effect of over 40% in size; also: potency is read from the fitted curve at half-maximal effect)
How it was run: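 Seed HepG2 overnight, add compound, incubate 5 hr at 37C and 5% CO2, stain 30 min with Mito-MPS, then measure monomer (490/535 nm) and aggregate (540/590 nm) fluorescence.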

[3] = target: Tumor necrosis factor (Homo sapiens) (UniProt P01375); experiment: qHTS assay to identify small molecules that stimulate Tumor Necrosis Factor-alpha (TNF-alpha) secretion (AID 651757; active = well fitted curve in the direction sought with a large enough effect in the signal ratio; the % refers to the signal ratio)
Chain of Tumor necrosis factor (Homo sapiens) (P01375 whole entry, looked up): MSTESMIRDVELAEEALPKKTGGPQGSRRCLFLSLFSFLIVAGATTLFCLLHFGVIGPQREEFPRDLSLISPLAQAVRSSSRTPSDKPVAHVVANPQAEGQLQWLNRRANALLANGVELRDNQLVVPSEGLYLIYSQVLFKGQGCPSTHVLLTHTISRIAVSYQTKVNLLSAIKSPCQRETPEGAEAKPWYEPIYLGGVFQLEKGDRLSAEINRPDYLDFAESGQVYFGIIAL
How it was run: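 Human monocytic THP-1 cells are plated, treated with compound and held at 37 C for 17 hrs. Labeled anti-TNF-alpha antibody mixture is then added; after 3 hr at room temperature, TR-FRET signal reports secreted TNF-alpha.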

[4] = qHTS assay for environmental chemicals that activate the Aryl hydrocarbon Receptor (AhR) signaling pathway (AID 651777); conditions: 1A2-DRE human hepatoma cells, luciferase, 24 h; activation: hits give high values; also: nearly all actives have a fitted effect of over 15% in size
How it was run: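 AhR activation is scored as a rise in luciferase from a stable DRE–CYP1A2 promoter construct in human hepatoma cells. Treatment lasts 24 hr at 37 C; detection uses One-Glo after 30 min at room temperature.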

[5] = qHTS assay for small molecule agonists of the antioxidant response element (ARE) signaling pathway measured by Nrf2-dependant transcriptional activity (AID 720636; active = well fitted curve in the direction sought with a large enough effect in the repeat runs; an effect the other way counts as inactive or inconclusive;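 also: HepG2 cells with an ARE-driven luciferase reporter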)
How it was run: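 First, ARE-luc HepG2 cells attached for 6 hr at 37 C in 1% dialyzed FBS medium. Next, compound or DMSO was added and incubated 16 hr. Finally, ONE-Glo reagent was added and luminescence measured after 30 min.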

[6] = qHTS assay for small molecule antagonists of the retinoid-related orphan receptor gamma (ROR-gamma) signaling pathway - cell viability counter screen (AID 720652; active = well fitted curve in the direction sought with a large enough effect in the repeat runs; an effect the other way counts as inactive or inconclusive;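 also: CHO reporter cells with doxycycline-induced ROR-gamma expression; series mostly up to about 92 µM; compound exposure lasted 16 hr before ATP read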)
How it was run: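 Steps: seed CHO cells bearing TET-inducible ROR and ROR response element-luciferase; rest 5 hr at 37 C; add compound, then doxycycline; incubate 16 hr; add CellTiter-Glo and read luminescence as ATP-based viability.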

[7] = qHTS assay for small molecule agonists of the antioxidant response element (ARE) signaling pathway measured by Nrf2-dependant transcriptional activity - cell viability counter screen (AID 720653; active = well fitted curve in the direction sought with a large enough effect in the repeat runs; an effect the other way counts as inactive or inconclusive); conditions: ARE-bla HepG2 viability, CellTiter-Glo ATP luminescence, 16 h; hits give low values
How it was run: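 ARE-bla HepG2 cells (2,000/well) rested 5 hrs at 37C/5% CO2, then exposed to compounds in DMSO for 16 hrs. Viability was read in the same wells as intracellular ATP by luminescence, 30 min at room temperature after reagent addition.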

[8] = qHTS assay for cell viability of HEK293 cells (AID 743288); conditions: ATP luminescence (CellTiter-Glo), 18 h, hits give low values; also: nearly all actives have a fitted effect of over 50% in size
How it was run: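 HEK293, 18 h, 37 C, ATP luminescence. Cells at 2,000/well were allowed at least 5 h to settle before dosing; CellTiter-Glo developed 30 min at RT.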

[9] = qHTS assay for cell viability of the p53RE-bla HCT-116 cell line (AID 743292); also: nearly all actives have a fitted effect of over 55% in size
How it was run: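 Quantitative high-throughput format: compounds in DMSO were pinned onto p53RE-bla HCT-116 cells (4,000/well) and incubated 16 h at 37 C. Total intracellular ATP, read by CellTiter-Glo luminescence, reflects viable cell number.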

[10] = target: Nuclear receptor subfamily 1 group I member 2 (Rattus norvegicus) (UniProt Q9R1A7); experiment: qHTS assay for small molecule activators of the rat pregnane X receptor (rPXR) signaling pathway (AID 651751; call rule not given here); conditions: rPXR reporter cells, luciferase (One-Glo), 24 h
Chain of Nuclear receptor subfamily 1 group I member 2 (Rattus norvegicus) (Q9R1A7 whole entry, looked up): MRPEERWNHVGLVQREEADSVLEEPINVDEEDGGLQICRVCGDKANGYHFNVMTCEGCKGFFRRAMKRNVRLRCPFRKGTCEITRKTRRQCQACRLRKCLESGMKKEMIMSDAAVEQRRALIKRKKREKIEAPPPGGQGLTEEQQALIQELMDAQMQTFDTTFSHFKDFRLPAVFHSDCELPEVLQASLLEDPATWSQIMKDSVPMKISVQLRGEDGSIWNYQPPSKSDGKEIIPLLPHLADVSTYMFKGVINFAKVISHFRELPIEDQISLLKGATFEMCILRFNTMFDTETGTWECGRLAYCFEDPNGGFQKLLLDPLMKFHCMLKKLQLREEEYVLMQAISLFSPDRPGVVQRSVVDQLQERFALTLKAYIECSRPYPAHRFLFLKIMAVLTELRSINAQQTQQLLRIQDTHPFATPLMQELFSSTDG

[11] = qHTS assay for small molecule activators of the human pregnane X receptor (PXR) signaling pathway (AID 720659; call rule not given here)
[12] = target: Peroxisome proliferator-activated receptor alpha (Homo sapiens) (UniProt Q07869); experiment: qHTS assay for small molecule agonists of the peroxisome proliferator-activated receptor alpha (PPARalpha) signaling pathway (AID 651778); conditions: PathHunter PPARalpha complementation, chemiluminescence, 6 h; hits give high values
Chain of Peroxisome proliferator-activated receptor alpha (Homo sapiens) (Q07869 whole entry, looked up): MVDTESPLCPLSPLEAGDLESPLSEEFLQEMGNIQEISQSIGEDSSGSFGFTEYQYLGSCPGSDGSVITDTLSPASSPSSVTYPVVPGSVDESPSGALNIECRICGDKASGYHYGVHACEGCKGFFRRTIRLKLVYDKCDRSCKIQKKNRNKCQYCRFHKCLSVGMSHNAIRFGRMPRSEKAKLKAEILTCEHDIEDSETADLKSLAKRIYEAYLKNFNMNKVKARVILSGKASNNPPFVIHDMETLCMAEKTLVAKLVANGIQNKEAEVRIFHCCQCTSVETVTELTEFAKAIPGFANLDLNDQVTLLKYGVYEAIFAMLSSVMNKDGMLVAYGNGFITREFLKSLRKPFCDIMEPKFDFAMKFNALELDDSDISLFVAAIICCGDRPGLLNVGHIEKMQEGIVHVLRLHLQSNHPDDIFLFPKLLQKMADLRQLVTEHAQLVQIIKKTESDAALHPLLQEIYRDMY
How it was run: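 Cells plated at 2,000/well and held overnight at 37 C, 5% CO2, then compound added by pin tool for 6 hr; after PathHunter detection reagent and 60 min at room temperature, chemiluminescence from enzyme complementation was read.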

[13] = target: Nuclear receptor ROR-gamma (Homo sapiens) (UniProt P51449); experiment: qHTS assay for small molecule antagonists of the retinoid-related orphan receptor gamma (ROR-gamma) signaling pathway (AID 651802);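 also: CHO cells with doxycycline-induced ROR-gamma expression; series mostly up to about 92 µM; nearly all actives have a fitted effect of over 60% in size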
Chain of Nuclear receptor ROR-gamma (Homo sapiens) (P51449 whole entry, looked up): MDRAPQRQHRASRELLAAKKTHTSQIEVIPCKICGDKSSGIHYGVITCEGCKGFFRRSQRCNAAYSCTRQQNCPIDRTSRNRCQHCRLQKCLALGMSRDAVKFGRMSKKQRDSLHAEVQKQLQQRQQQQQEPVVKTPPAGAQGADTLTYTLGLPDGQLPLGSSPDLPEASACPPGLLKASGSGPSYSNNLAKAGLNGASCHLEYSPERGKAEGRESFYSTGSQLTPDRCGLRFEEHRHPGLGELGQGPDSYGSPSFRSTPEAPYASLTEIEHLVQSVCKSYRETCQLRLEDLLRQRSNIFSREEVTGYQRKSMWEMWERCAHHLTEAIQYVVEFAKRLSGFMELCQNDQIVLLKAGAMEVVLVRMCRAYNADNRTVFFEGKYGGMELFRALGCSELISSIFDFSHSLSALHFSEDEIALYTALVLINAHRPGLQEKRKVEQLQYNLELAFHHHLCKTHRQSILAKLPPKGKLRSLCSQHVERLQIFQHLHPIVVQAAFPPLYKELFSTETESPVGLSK
How it was run: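 Steps: cells dispensed; compound or DMSO transferred by pin tool; doxycycline added to induce the ROR response element-driven luciferase; plates held 16hr at 37C; ONE-Glo added and luminescence measured.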

[14] = qHTS assay to identify small molecules that stimulate interleukin-8 (IL-8) secretion (AID 651758; active = well fitted activation curve with a large enough effect in the signal ratio; the % refers to the signal ratio)
How it was run: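 Quantitative HTS in THP-1 monocytic cells at 2000 cells per well, with 16 hrs compound incubation at 37 C. IL-8 in the medium was then quantified by HTRF immunoassay, read after 1-3 hrs at room temperature.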

Row | Structure (SMILES) | Potency [1] | Potency [2] | Potency [3] | activation [4] | outcome [5] | Potency [6] | max response [7] | max response [8] | Potency [9] | max response [10] | outcome [11] | max response [12] | Potency [13] | Potency [14]
1 | FB(F)F | inactive | inactive | inactive | -0.371% | inactive | inactive | 3.97% | -1.64% | inactive | -0.777% | inactive |  |  | 
2 | CCNS(=O)(=O)c1ccc(C)cc1 | inactive | inactive | inactive | -1.7% | inactive |  | -1.66% | -4.78% | inactive | 2.12% | inactive | -3.34% | inactive | 
3 | CC(C)(C)OCC1CO1 (stereo unspecified) | inactive | inactive | inactive | 2.26% |  | inactive | 11% | -0.898% | inactive | 0.0184% | inactive | -5.74% |  | 
4 | C=CCCC | inactive | inactive | inactive |  | inactive | inactive | 3.55% | -5.1% | inactive | 2.44% | inactive | -5.85% | inactive | 
5 | CCCCOCCOCCOCCCC | inactive | inactive | inactive | -0.359% | inactive | inactive | 10.5% | 3.02% | inactive | -1.56% | inactive |  | inactive | 
6 | CC/C=C/C#N | inactive | inactive | inactive | -1.16% | inactive | inactive | 1.63% | 5.67% | inactive | 1.47% | inactive | 9.19% |  | 
7 | CCOC(=O)C(C)C(C)=O (stereo unspecified) | inactive | inactive | inactive | 0.277% | inactive | inactive | -7.43% | 2.57% | inactive | 4.21% | inactive | -3.29% |  | 
8 | O=P(O)(OCc1ccccc1)OCc1ccccc1 | inactive | inactive | inactive | 1.44% | inactive | inactive | 2.28% |  | inactive | 3.16% | inactive | 1.76% |  | 
9 | CC(C)CO | inactive | inactive | inactive | -1.47% | inactive | inactive | -4.27% | 4.23% | inactive | 1.55% | inactive |  | inactive | 
10 | ClCCl | inactive | inactive | inactive | 0.008% | inactive | inactive | 8.53% | -3.33% | inactive | 1.89% | inactive |  | inactive | 
11 | S=C([S-])NCCNC(=S)[S-].[Zn+2] | inactive | inactive | inactive | 0.897% and 8.85% and 0.332% |  | inactive | -3.47% and -31.7% and -9.84% |  | inactive | -5.53% and -7.82% and -4.11% |  | -15.1% and -9.87% and -6.7% | inactive | 
12 | FC(F)(F)c1ccccc1Cl | inactive | inactive | inactive | -0.14% | inactive | inactive | -5.26% | 10.1% | inactive | -1.61% | inactive | -1.82% |  | 
13 | C=C(C)OC(C)=O | inactive | inactive | inactive | -1.07% | inactive | inactive | 7.41% | -0.625% | inactive | -1.49% | inactive |  | inactive | 
14 | Nc1c(Cl)cc(Cl)cc1Cl | inactive | inactive | inactive | -0.694% | inactive | inactive | -2.36% | -2.95% | inactive | -2.23% | inactive | -2.57% |  | 
15 | CC(=O)OCCC(C)C | inactive | inactive | inactive | 0.441% | inactive | inactive | -11% | 3.44% | inactive | 8.07% | inactive |  | inactive | 
16 | NS(=O)(=O)O | inactive | inactive | inactive | 0.965% |  | inactive | 3.57% | 3.9% | inactive | -5.24% | inactive | -1.54% | inactive | 

Row | Structure (SMILES) | Potency [1] | Potency [2] | Potency [3] | activation [4] | outcome [5] | Potency [6] | max response [7] | max response [8] | Potency [9] | max response [10] | outcome [11] | max response [12] | Potency [13] | Potency [14]
17 | C/C=C1\CC2C=CC1C2 (stereo unspecified) | inactive | inactive | inactive | -0.171% | inactive |  | -2.33% | 9.62% | inactive | 0.0305% | inactive |  | inactive | 
18 | CC(=O)Nc1cccc(N)c1 | inactive | inactive | inactive | -0.0665% | inactive |  | 1.46% | 8.3% | inactive | -0.641% | inactive | -7.63% | inactive | 
19 | CC1CCC2CC1C2(C)C (stereo unspecified) | inactive | inactive |  | -0.275% | inactive | inactive | 1.21% | -8.03% | inactive | -2.72% | inactive | -3.48% | inactive | inactive
20 | CC(=O)c1ccc([N+](=O)[O-])cc1 | inactive | inactive | inactive | 0.202% | inactive | inactive | 19% | 5.77% | inactive | -4.15% | inactive | -2.88% |  | 
21 | CCCCC(CC)CNCC(CC)CCCC (stereo unspecified) | inactive | inactive | inactive |  | inactive | inactive | 3.58% | -4.58% | inactive | -1.1% | inactive | -0.499% | inactive | 
22 | Cc1cccc(C(=O)O)c1 | inactive | inactive | inactive | 0.807% | inactive |  | -0.706% | 2.24% | inactive | -5.92% | inactive |  | inactive | 
23 | CC(C)(O)C(=O)O | inactive | inactive | inactive |  | inactive | inactive | 1.81% | 1.23% | inactive | 0.872% | inactive | 4.71% | inactive | 
24 | O=C(O)CNC(=O)c1ccc([N+](=O)[O-])cc1 | inactive | inactive | inactive | 0.908% | inactive | inactive | 1.63% | -4.53% | inactive | 1.39% | inactive |  |  | 
25 | Cc1c(C(=O)O)cccc1[N+](=O)[O-] | inactive | inactive | inactive | 1.63% | inactive | inactive | 17.9% |  | inactive | 0.0854% | inactive |  | inactive | 
26 | C1CCC2OC2C1 (stereo unspecified) | inactive | inactive | inactive |  | inactive | inactive | -3.72% | -1.95% | inactive | -4.14% | inactive |  | inactive | 
27 | Cc1ccc2c(c1[N+](=O)[O-])C(=O)c1ccccc1C2=O | 1880 nM (active) | 1330 nM (active) | inactive |  |  |  | -12.9% |  | inactive | 5.79% |  | -3.62% | inactive | 
28 | CC(C=O)Cc1ccc(C(C)(C)C)cc1 (stereo unspecified) | inactive | inactive | inactive | 0.301% and -1.84% | inactive |  | -4.71% and -17.8% | 9% and 0.62% | inactive | 2.84% and 3.47% | inactive | -2% and -1.24% |  | 
29 | CCNc1ccccc1 | inactive | inactive | inactive | 0.398% | inactive |  | -0.56% | -1.34% | inactive | -2.55% | inactive | -1.14% | inactive | 
30 | CC(C)Cc1nccs1 | inactive | inactive |  | 1% | inactive | inactive | 25.9% | -11.2% | inactive | 7.57% | inactive | -1.04% | inactive | inactive
31 | CC(=O)c1cccc([N+](=O)[O-])c1 | inactive | inactive | inactive | 1.48% | inactive | inactive | 17.8% | -8.78% | inactive | -2.86% | inactive | 0.67% |  | 
32 | CCCCCCCN | inactive | inactive | inactive | -0.576% | inactive | inactive | -1.43% | 9.44% | inactive | -0.183% | inactive |  | inactive | 
